This is an account of results in the supplement of paper PMC10681739.

± gives the standard deviation of the averaged measurements. Over roughly 4,100 sequences, “arbitrary fluorescence units” has its median near 780; the highest 2% begin near 22,000. This excerpt belongs to a sample that is enriched for the highest values.

This assay addresses T1, ETS1 (UniProt P14921).
T1 sequence: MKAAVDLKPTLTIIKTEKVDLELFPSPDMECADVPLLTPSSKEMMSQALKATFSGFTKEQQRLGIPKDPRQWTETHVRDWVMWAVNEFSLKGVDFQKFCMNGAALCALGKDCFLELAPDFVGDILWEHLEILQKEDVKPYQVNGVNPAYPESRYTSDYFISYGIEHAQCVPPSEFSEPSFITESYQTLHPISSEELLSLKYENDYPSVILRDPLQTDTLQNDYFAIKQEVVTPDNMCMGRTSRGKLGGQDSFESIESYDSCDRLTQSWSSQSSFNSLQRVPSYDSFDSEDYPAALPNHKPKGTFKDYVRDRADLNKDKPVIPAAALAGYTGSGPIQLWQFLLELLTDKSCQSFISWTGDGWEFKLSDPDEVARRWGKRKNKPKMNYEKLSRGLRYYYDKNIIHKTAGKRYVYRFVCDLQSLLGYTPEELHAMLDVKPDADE
Put plainly: ETS1 binding intensity (PBM fluorescence), ETS1 alone (arbitrary fluorescence units); higher = stronger binding. The conditions noted are these: ETS1 concentration 1 nM; RUNX1 concentration 0 nM. The procedure:
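gcPBM on 36-bp genomic-derived probes (partner site mutated) containing one ETS1 site and no RUNX1 site. Recombinant human ETS1 (1 nM) was incubated alone or with RUNX1 (25 nM) and detected by anti-ETS1 antibody fluorescence. Values are medians over 4 replicate spots (not normalised). The probes sit in constant array flanks that are not printed.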
For the sequence GGAGGGGCTGGCCGGAAGTGAACCGAAGAGCACGCT, the ETS1 binding intensity worked out at 16700.
The figure for TGCGCCAGCGGGAGGGAGCAGTTCCGGGTACGGTGC is 563.
The figure for CAGGACCCCTGTACTCCGGGTGAAGCGGAAGCGCAG is 667; for TTATCTGTCGTTCTTTTATGGGGTGGGCTTCCTCTG it is 503.
To GAGAAAGCAGCGCCCCAGCGCGCCTTCCGCCACGCC belongs 328.
CTGACTTGTTGTAGTCTCTGCCACTTCCTGAGGTGT returned an ETS1 binding intensity of 668.
As to AGCCGCCACTTCCTGTCTCTGAGGGTGCATGCTCTT, the ETS1 binding intensity turned out to be 36000.
The figure for CAGTCTGGCCATGAGGTGCCACTTCCTCTCTGGTTT is 1550; for TAAAATTTCGGGAGGGGACTTGGTCCTTCCTGTTGC it is 735.
With GCGCCCCGCTTCCGGGGCCGCCCTAAACGGCGGCCG, the ETS1 binding intensity was found to be 10100.
The figure for AGCAACCTACTACCCGGCGCCTGATTCACTTCCCTC is 391; for CTTACTATATTAACGCCGGTACACATCCGCCCGACA it is 1800; for CCCCGTTACGCCCATCCGGCTCCCGAATAGGGCGTC it is 2610.
To ATTACATCCGGGCTCCGCGACACGCCCGAACCCCAA belongs 25300; to CTTACGGCCTCGCGCCATGGGCAGTATCCGCCGCCA, 328; to GATGGGCTGGGGATGTGGCCTGTTTGCCGCTGGCGA, 361.
The figure for GGCTGCGACTTCCGGACTGCTCCTGGCCGCTGGGGG is 22900 ± 1200; for GGCTGCGCCGGCTGGGGTGTTCCTCCGACTTCCGGA it is 1590.
Take CAGCCGACTTCCGGGGTGGGGCTTGCTGCCGCTGAG: the ETS1 binding intensity stood at 19300.
To GCAGAGAGGAAGTGTGGGGGTGGAGGAGGCCGAAGA belongs 1840.
As to AGACGGGACCGGAAGCCGGGCCGTAGGCGGCCGGGC, the ETS1 binding intensity was found to be 12100.
In the case of GCCGCCGTAGATTCGACACAAAACCCGGAAGGACCC, the ETS1 binding intensity stood at 530.
To TTTCGAGAAAACCGGAAGTGCGTGGACACGCCCCGC belongs 31500; to AAACTACTTCCCCATATCATCTGTAGCTTGCACAAC, 1180.
As for CTTAGCACTTGTAGTCAGCCTGCTTCCGGCTGTGGC, the ETS1 binding intensity worked out at 2100.
TGAGGTGCTAAAGCACCAAGCACTTCCTGCTGTTAG: the ETS1 binding intensity worked out at 3380.
The figure for GCGAGCACTTCCGGTGTGTGAGCCTGCTGTTGCTAC is 32800.
The figure for GGGGCAGGAAGTGGAGGTTTGAAGTGCTTTAGAGTA is 7390; for GGGCCCCTCAGCCCGACCGCCTGACCGGAAGTGCAG it is 5030.
TGAACTCCGCCCAGCGCGATCCGGAAGCCTAGCGCC gave an ETS1 binding intensity of 443.
The figure for TTGGTGACCTCTTCCTGTCCGCTGGGGTGTTGTTAC is 3680.
In turn, TCGCTTCCGGTGTCGGTTACAGACTGGGGTTGCCAT had an ETS1 binding intensity of 30000.
On to TGCTTCCCGTCCGTGTCGCGGCCCTGGGGTTGGCGG, for which the ETS1 binding intensity came to 8550.
TTCAGGCGGCAAAGAACAGACCTGCAGGAGGAAATA gave an ETS1 binding intensity of 404.
Consider CTCTTCCGGCCGCGAGGAGCGCGACAGCGGCCCCTG, for which the ETS1 binding intensity was 14400.
The figure for TGTTGACTCAGGAAGATGATGGCTGAGGGGGCTGCA is 509.
The figure for CACTTCCTCCTCGGGGGCCTCAGAAAATCACAGGGC is 13200; for TCTAAATCACTTCCTGTTACAGAAACTACAGGCCTG it is 26900.
In turn, CTAAAGGCAGGGACTACAAACACTTCCTGTTTGTGT yielded an ETS1 binding intensity of 7710.
The figure for GGAGCGCGCTGGGGACGTTTAAAGGAAATTTACAAT is 363; for TCCGTGAGGTGCAGCAGGTCGGTAGGCGGGAAATGG it is 378.
To TGCTGCACCCCAGCCCCTTTCTCTTCCGGTTCTAGG belongs 1850; to AACATCCGGTTCCCGGTTCTGCCCCCTACCCCAGCT, 49100.
To CCGACCCCAGCTTCCCGGGGTTGAGGCCCTGCCTCC belongs 462; to GACCACTTCCTTTCTGTGTTTTGGGGTTTCACAACT, 11900; to ACAACTTCCTGTGGGATTTTTGGTGTCTACGGCTCA, 37400.
In turn, ACTTGACTTCCTGTGGGGTGTCTGGTGTCTGCACTT registered an ETS1 binding intensity of 11700.
To GGGCCCACATCCGGCGCGCGCAACAGCAGCCTACTG belongs 25800.
To GTCCAACAGCAGCCAGGCAAGCACATCCTGCCCCAC belongs 1980; to CTCCCACATCCGAAGCGGCGCAACTCACAACAGCCT, 1140; to CGAAGAGGAAACAAAGAAAGGTGCTGTTCTGGCGCC, 506.
The figure for TCAAGAAAACAGGAAACTCTCAAATCCAAGTTCTGA is 3280; for TTCTATCCTGCCTTGCATGTCTTTAATCACACTGAG it is 1540; for ATGAGCTATTTCCTGCCTTGTTGTCAGAGCCAGACT it is 23500.
CAGCTGCAGGCCTGGGTGTACGGAGCCCGGAACAGG: the ETS1 binding intensity is 567.
The figure for TACCTACAGGAAATGAGACACACCTCAGGCCGATCC is 5550; for CTCAGACCCTCAGTGAGGTCTGACGTCATTTCCTGC it is 734.
To CCTGCTGCTGTCAGCCCTGTCTCTTCCTGTTTCTGC belongs 1030; to CACTTCCGGGTCGTCAGCTCAGTTCTGCTGTTTCTG, 26000; to CTCGTGTTTTGTAGCTGTGTTCTGTCCGGTCAGTTG, 502 ± 32.
TGGATAGTGGGACACCTCAACAGGATGTTAGTGAGG: the ETS1 binding intensity came out at 858.
To GACGGCCGCTTTTGGCGCGGGACTTCCTGCCTGGCC belongs 3070; to CCCTCCGGCCCTCAGCCCTGCCCAAACGGAAGTGCT, 787.
